Test results reported in the supplement of paper PMC6555819.

What was measured:
Assay in all cases: PBM binding z-score (relative to random genomic background probes); higher = stronger binding; sequences stand for … in GC…GCGATTGACAGCGTAGAATGAAGG
[1] = test system: RARb homodimer (NR concentration 270 nM)
Procedure, shortened: (§1)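 Binding z-scores take random background probes as their reference. They come from custom Agilent 4×180K protein-binding microarrays incubated 1 h with ligand-free nuclear receptor dimers, with antibodies against each partner (one per run) detecting binding. Scanned fluorescence was regression-normalized.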

[2] = test system: RARg:RXRa (NR concentration 270 nM, RXRa partner concentration 90 nM)
Procedure, shortened: as §1

[3] = test system: RARg homodimer (NR concentration 270 nM)
Procedure, shortened: as §1

[4] = test system: RXRa DBDmut IVT, anti-RXR (DBD mutation: RXRa K156A/R161A, NR concentration 90 nM)
Procedure, shortened: as §1

[5] = test system: RXRa homodimer (NR concentration 180 nM)
Procedure, shortened: as §1

[6] = test system: THRa:RXRa (NR concentration 90 nM, RXRa partner concentration 90 nM)
Procedure, shortened: as §1

[7] = test system: THRa homodimer (NR concentration 90 nM)
Procedure, shortened: as §1

[8] = test system: VDR:RXRa (NR concentration 270 nM, RXRa partner concentration 90 nM)
Procedure, shortened: as §1

[9] = test system: VDR homodimer (NR concentration 270 nM)
Procedure, shortened: as §1

Sequence | PBM binding z-score [1] | PBM binding z-score [2] | PBM binding z-score [3] | PBM binding z-score [4] | PBM binding z-score [5] | PBM binding z-score [6] | PBM binding z-score [7] | PBM binding z-score [8] | PBM binding z-score [9]
ATATGTGGGTTAGGGTCATTCAGAAAGTAGGGAA | 3.67 | 4.16 | 3.23 | 2.95 | 5.55 | 4.42 | 4.11 | 4.97 | 4.92
CCGAGTAGGTTACGATGGGGCATTCAGTGCGAAT | 0.657 | 0.828 | 0.851 | 0.0778 | 0.63 | 1.08 | -0.789 | 0.842 | 0.231
TGGAGTAGGTTACGGGGGCATTCAGGGATGAAGA | 2.94 | 3.75 | 3.39 | 2.16 | 2.83 | 4.11 | 2.48 | 4.24 | 3.94
AATACAGGGTCACTGGGCCAGAGTAGGTACGAAT | 3.72 | 5.73 | 5.37 | 2.35 | 6.2 | 3.59 | 1.3 | 4.65 | 2.73
CCGATTAGGTTACGAGGGGGCATTCAGTGCGAAT | 2.56 | 3.12 | 2.54 | 1.96 | 1.52 | 3.91 | 1.57 | 5.1 | 2.8
CCTTACGGGTCACTCTAGGTTATAGCATCGGAGT | 3.22 | 4.35 | 4.38 | 2 | 4.27 | 4.93 | 0.527 | 3.67 | 1.39
CTTAGTTGGTCAGGAGGTCACACACCGGATATGA | 4.33 | 5.21 | 4.53 | 1.06 | 4.99 | 3.67 | 2.65 |  | 2.74
CGAAATAGGTCACCAGGACAGTGAAGAGGTTGGA | 3.91 | 5.54 | 5.96 | 0.868 | 5.18 | 3.12 | 0.942 | 2.91 | 0.687
CGTCTAAGGTCAAGGTCAGTGAAAGAGACTCGAA | 5.28 | 7.24 | 8.01 | 4.05 | 7.32 | 4.53 | 4.38 |  | 3.2
TCGAGTAGGTTACGGGGGCATTCTGGGATGAAGA | 2.05 | 3.25 | 2.19 | 1.74 | 2.52 | 3.32 | 1.3 | 3.65 | 3.52
CTCGAAAGGTCGGTTGAGGTGACTATACGGATAA | 2.54 | 3.04 | 2.85 | 0.99 | 2.76 | 5.16 | 1.68 |  | 0.829
CCAGAAAGGTGAAAGGTAACTCAGTCTGGTACGC | 1.92 | 3.17 | 2.13 | 0.365 | 4.27 | 1.94 | 0.107 |  | 0.0179
CGAACTAGGTCAAAGGACAGTGTAAGGCGACGTA | 3.11 | 4.01 | 4.55 | 1.32 | 3.01 | 2.9 | 0.826 | 1.58 | 0.391
AGTCAAAGTTCAGGACGAGATAACGTAAAGCACG | 2.69 | 3.84 | 4.59 | 2.82 | 2.8 | 1.76 | 0.431 |  | 1.95
ATCTCTAGGTGAAAGTTCAGTGAATCCCGAGGAT | 2.67 | 2.88 | 2.27 | 0.779 | 2.74 | 2.19 | 0.227 |  | 1.33
TTACCAAGGTGAACTGAGGTCGTTGATCCAACTC | 2.38 | 2.52 | 1.54 | 1.71 | 2.63 | 4.93 | 3.07 | 5.77 | 3.63
CGGACTGGGGCAAAGGTTACCATACTCAGTACGA | 2.31 | 3.75 | 1.9 | 0.0322 | 3.79 | 2.1 | 0.079 | 1.9 | 0.18
ACTAGGAGGACAAAGGTCAGAGCTACGCCAGTGA | 4.5 | 6.01 | 5.64 | 0.898 | 5.85 | 3.37 | 0.874 | 3.45 | 0.936
CCTAGATGGTCAGGAGGTCACACACCGGATATGA | 4.09 | 5.06 | 4.28 | 0.392 | 4.73 | 3.5 | 2.26 | 3.76 | 2.68
CTATGTAGGTTAATGGGGTCATTCAGTTTGAAAG | 3.6 | 4.72 | 3.17 | 3.07 | 6.2 | 4.28 | 3.09 |  | 7.21
CCTTACAGGTCAAGGTTATAGCACGGGTGGTACG | 3.78 | 5.27 | 5.53 | 1.83 | 4.72 | 3.18 | 1.33 | 3.41 | 1.73
TCGAGTAGGTTACGGGTGCATTCAGGGATGAAGA | 0.631 | 0.869 | 0.463 | 0.951 | 1.29 | 2.22 | -0.191 |  | 2.69
CCGAGTACGTTACGAGGGGGCATTCAGTGCGAAT | 1.5 | 1.85 | 1.41 | 3.95 | 1.17 | 2.36 | 0.395 | 4.15 | 4.78
CCTTACGGGTCGCTGACAGGTTATAGCATTTGGA | 1.02 | 2.45 | 1.01 | 0.55 | 1.78 | 0.913 | -0.259 | 0.961 | 0.138
